Only some compounds are listed: those with a hit (about 9.2% of all), similar ones and a draw of the others.
ELG1 DNA repair: inhibitors of ELG1-dependent DNA repair in HEK293T cells; HEK293T ELG1-luciferase reporter, luminescence, 16 h; DNA damage induced by 5-fluorouridine; Potency, µM (series often up to 46.1 µM), for the others: at the highest dose activity change, negative = inhibition, actives largely listed as inhibitors; 330,000 compounds, 2.3% hits; AID 504467; further: on the % scale 0 is the no-effect control and ±100 the full control effect; nearly all actives have a fitted effect of over 55% in size
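Quantitative HTS, concentration-response format. 2,000 cells/well co-treated with 5-fluorouridine and compound, 16 hr in 5% CO2 at 37 °C; ONE-Glo luminescence read after 30 min.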
NPC1 promoter act: activators of NPC1 promoter; Huh7 NPC1 promoter luciferase reporter, 24 h; AID 485313; Potency, µM (titrated, usually from 9.22 µM), for inactives: top-dose activation, actives largely listed as activators; 320,000 compounds, 2.4% hits; further: % of control where 0% means no effect; nearly all actives have a fitted effect of over 60% in size
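NPC1 promoter–luciferase Huh7 cells; 24 h compound; luminescence.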
Rab9 promoter act: activates the Rab9 promoter. Huh7 Rab9 promoter-luciferase reporter, luminescence, 24 h. Potency, µM (titrated, usually from 9.22 µM), for the others: at the highest dose activation, negative = inhibition, hits mostly activators. 320,000 compounds, 2.8% hits. AID 485297; further: % of control where 0% means no effect; nearly all actives have a fitted effect of over 60% in size
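Measured in stably transfected Huh7 cells bearing a Rab9 promoter–luciferase construct: 24 h compound treatment at 37 °C, followed by luminescence detection.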
SMN2 splice enh: enhancers of SMN2 splice variant expression; HEK293 SMN2-luciferase splicing reporter, luminescence, 30-36 h; Potency, µM (series often up to 46.1 µM), without a hit: top-dose activity change, positive = activation, usual class: activators; 210,000 compounds, 2.8% hits; AID 1458; further: % of control where 0% means no effect; nearly all actives have a fitted effect of over 55% in size
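HEK293 cells carry an SMN2 […]–luciferase reporter in which exon 7 inclusion puts luciferase in frame. Cells were plated 10-12 h before compound addition, then incubated 30-36 h at 37C. ONE-Glo luminescence was read; sodium butyrate at 4.5 mM final served as control.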
ELG1 genotox: inducers of genotoxicity in HEK293T ELG1-luciferase cells | HEK293T ELG1-luciferase reporter, luminescence, 16 h | Potency, µM (doses to about 46 µM), inactives show at the highest dose activity change, positive = activation, hits mostly activators | 330,000 compounds, 1.3% hits; further: % of control where 0% means no effect; nearly all actives have a fitted effect of over 60% in size
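ELG1-luciferase HEK293T cells, 2,000/well; compound pinned in; 16 hr, 37 °C, 5% CO2; ONE-Glo, 30 min RT; luminescence on CCD imager.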
FLuc modulator: firefly luciferase modulation, counter-screen for miR-21 project; P08659; purified FLuc, Km substrates, luminescence inhibition; Potency, µM (titrated, usually from 57.5 µM), for the others: at the top dose activity change, negative = inhibition, usual class: inhibitors; 360,000 compounds, 6.9% hits; AID 588342;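 further: plate controls were vehicle for no effect and reference inhibitor for full effect; nearly all actives have a fitted effect of over 55% in size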
Target sequence (P08659 whole entry, looked up): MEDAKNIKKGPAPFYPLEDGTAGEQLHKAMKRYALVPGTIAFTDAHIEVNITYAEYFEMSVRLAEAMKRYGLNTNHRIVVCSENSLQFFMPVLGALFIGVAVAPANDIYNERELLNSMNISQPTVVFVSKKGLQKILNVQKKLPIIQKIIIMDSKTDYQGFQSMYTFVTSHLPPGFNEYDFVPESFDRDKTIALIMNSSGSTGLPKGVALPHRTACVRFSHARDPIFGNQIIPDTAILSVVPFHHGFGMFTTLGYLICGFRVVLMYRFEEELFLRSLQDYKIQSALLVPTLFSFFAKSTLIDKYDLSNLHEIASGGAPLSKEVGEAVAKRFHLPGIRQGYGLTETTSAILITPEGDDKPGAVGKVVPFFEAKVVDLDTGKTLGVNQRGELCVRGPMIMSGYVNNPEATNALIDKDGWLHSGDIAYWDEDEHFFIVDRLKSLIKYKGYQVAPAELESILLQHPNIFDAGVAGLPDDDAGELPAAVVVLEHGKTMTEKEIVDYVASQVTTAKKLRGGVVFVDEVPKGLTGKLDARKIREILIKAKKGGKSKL
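Biochemical qHTS of compounds, final roughly 60 µM downward over six points, against 10 nM purified firefly luciferase using Km concentrations of substrates (10 uM D-luciferin, 10 uM ATP) in Tris acetate pH 7.5 buffer; luminescence output.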
* hit, by the source's call; u = inconclusive; x = no result shown; [ ] = dose if it differs, or a comment. The call rests on the fitted dose curve; in most records, active means well fitted curve in the direction sought with a large enough effect; inconclusive means small, poorly fitted or top-dose-only effect, or another doubt; inactive means no such curve, though single readings can be large; an effect the other way counts as inactive or inconclusive. Potency means the concentration at half of the fitted maximal effect.

SMILES	ELG1 DNA repair	NPC1 promoter act	Rab9 promoter act	SMN2 splice enh	ELG1 genotox	FLuc modulator
Cc1ccc(CO/N=C\Cc2snc(Sc3ncc(C(F)(F)F)cc3Cl)c2C#N)cc1	7.6%	-0.4%	9.3%	5.0%	-1.1%	0.4%
COc1ccc(C(=O)Nc2cccc3cccnc23)cc1OC	u	14.7%	-5.5%	-13.6%	1.0%	21.3µM*
CN(/N=C/C=C/c1ccccc1)c1cc(=O)n(C)c(=O)[nH]1	u	10.6%	15.7%	9.6%	-2.6%	-19.2%
CCOc1ccc(C(=O)NCCc2csc(-c3cccc(F)c3)n2)cc1OCC	x	x	x	x	x	-11.8%
CCCCOc1ccc(N=Nc2ccc(N)nc2N)cn1	u	3.16µM*	2.51µM*	x	u	13.5µM*
Cc1ccc(-c2ccc(SCC(=O)Nc3ccc4c(c3)OCCO4)nn2)cc1	u	17.6%	15.5%	23.4%	11.1%	1.9µM*
O=C(O)c1ccc(-c2nc3scc(-c4ccccc4)c3c(=O)[nH]2)cc1	-2.5%	0.4%	-9.9%	x	-1.1%	9.53µM*
COc1cccc(-c2cc(C(=O)Nc3cccnc3)c3ccccc3n2)c1	u	-0.2%	3.8%	x	-14.1%	26.9µM*
COc1ccc(/C=N/NC(=O)CCn2nnc3ccccc32)cc1	10.4%	-4.3%	0.8%	x	3.5%	13.5µM*
Cc1nc2oc3ccccc3c(=O)c2cc1C(=O)O	u	2.1%	-1.6%[1.84 µM]	x	7.8%	-15.4%
O=C(Nc1ccc(F)cc1)Nc1cccnc1Cl	u	22.8%	u	x	3.9%	16.9µM*
CCOc1cc(/C=N/NC(=O)c2cccnc2)ccc1O	1.3%	-4.7%	-5.6%	x	-0.7%	-1.5%
COc1ccc(OCC(=O)Nc2cccc(NC(=O)COc3ccc(OC)cc3)n2)cc1	u	2.51µM*	u	-10.6%	u	2.13µM*
O=C(OCc1nc2ccccc2s1)c1ccccc1O	u	7.2%	23.5%	-4.2%	u	8.49µM*
CC(=O)c1ccc(NC(=O)c2cnn3ccccc23)cc1	u	0.355µM*	0.355µM*	-36.7%	1.3µM*	5.36µM*
Cc1ccc(S(=O)(=O)n2c(N)nc3ccccc32)cc1	7.0%	-1.1%	-5.6%	x	-0.2%	0.1%
CN(C(=O)Cn1cc(S(=O)(=O)N2CCN(c3ccccc3F)CC2)c2ccccc2c1=O)c1ccc(Cl)cc1	x	x	x	1.4%	x	5.8%
CCOC(=O)C1CCN(C2=NC(=O)/C(=C/c3ccc(OC)c(OC)c3)S2)CC1	-4.6%	-1.7%	-6.3%	x	0.6%	u
Clc1ccc(CCNC(c2ccc(Cl)cc2)c2nnc(-c3ccccc3)o2)cc1 (stereo not given)	x	x	x	-6.7%	x	u
CCCCCCCCn1c2c(c(=N)c3ccccc31)CCC2	6.3%	-3.6%	-3.1%	x	0.9%	-1.2%
COc1ccc(C2CC(c3cccs3)=NN2C(=O)COC(=O)c2cncc(Br)c2)cc1OC (stereo not given)	-22.7%	-2.6%	-5.3%	-21.0%	-0.1%	-2.0%
Cc1[nH]n(-c2ccccc2)c(=O)c1-c1ccc(Cl)cc1	10.4%	6.8%	2.2%	-14.7%	-1.6%	u
N#Cc1ccc(OCC(=O)NC2CCCCCC2)cc1	u	x	x	x	1.0%	x
COc1ccc(OCc2cc(C(=O)NCCN3CCCc4ccccc43)no2)c(Cl)c1	u	23.9%	4.5%	x	-20.2%	23.9µM*
CC1(c2ccc(OC(F)F)cc2)NC(=O)N(CC(=O)NC2CCCC2)C1=O (stereo not given)	6.7%	-3.4%	-3.1%	x	0.6%	3.3%
CCc1cc(C(=O)Nc2ccccc2)cs1	u	-9.5%	2.24µM*	34.9%	u	-17.4%[2.3 µM]

Bioassay records deposited in PubChem BioAssay by National Center for Advancing Translational Sciences (NCATS).
